The nature of test [1]: qHTS assay to identify small molecule agonists of the hypoxia (HIF-1) signaling pathway - cell viability counter screen (AID 1224844; calls by dose curve; note: nearly all actives have a fitted effect of over 50% in size; note: potency is the fitted concentration of half-maximal effect). Put shortly:
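Cells (HRE-bla ME-180, 2,000 per well) sat 5 hrs at 37C, got compound for 17 hrs, were read for CCF4-AM FRET, and were finally lysed with CellTiter-Glo for a 30 min room-temperature luminescence read.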
(Quantitative high-throughput screening tests each substance at several concentrations.)

A short description of test [2]: qHTS assay to identify small molecule agonists of H2AX (AID 1224845; active = well fitted activation curve with a large enough effect in the signal ratio in the repeat runs, not every such curve was filed as active; the % refers to the signal ratio). An outline of the steps: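 Wild-type CHO-K1 cells, plated overnight, exposed 3hr at 37C to 15 concentrations (0.76% DMSO final). Lysed, then HTRF anti-pH2AX (S139) cryptate and anti-H2AX-d2 antibodies, 24 hr room temperature; 665/620 nm emission read.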
Test [3] can be described thus: qHTS assay to identify small molecule agonists of H2AX - cell viability counter screen (AID 1224847; calls by dose curve; note: nearly all actives have a fitted effect of over 30% in size; note: potency is the fitted concentration of half-maximal effect). Put shortly:
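For this counter screen, overnight-attached CHO-K1 cells received test compounds (15 concentrations, 0.76% DMSO final); 3 hr later at 37C, CellTiter-Glo reagent was added and luminescence recorded after 30 min at room temperature.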

Test [4] can be described thus: qHTS RealTime-Glo MT Cell Viability Assay in HepG2 cells - 24 hour (AID 1224867). Note: nearly all actives have a fitted effect of over 50% in size. An outline of the steps: (§1)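 Luminescence read-out: viable HepG2 cells reduce a prosubstrate to a NanoLuc substrate, giving a signal proportional to live cell number. Reads taken at 0, 8, 16, 24, 32 and 40 h of compound exposure at 37 C.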
The nature of test [5]: qHTS RealTime-Glo MT Cell Viability Assay in HEK293 cells - 32 hour (AID 1224868). Note: nearly all actives have a fitted effect of over 50% in size. Note: potency is the fitted concentration of half-maximal effect. An outline of the steps:
(§2)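 Nonlytic real-time viability readout: viable cells convert prosubstrate to NanoLuc substrate, giving luminescence proportional to live cell number. HEK293, 600 cells/well, compound added after 5 h, continuous culture at 37 C.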

Test [6] is described as follows: qHTS RealTime-Glo MT Cell Viability Assay in HepG2 cells - 40 hour (AID 1224870). Note: nearly all actives have a fitted effect of over 50% in size. Note: potency is the fitted concentration of half-maximal effect. An outline of the steps: (§3)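 HepG2 cells (600/well) mixed with RealTime-Glo MT reagent, settled 5 h at 37 C/5% CO2 before compound addition. Nonlytic NanoLuc luminescence from viable-cell prosubstrate reduction read repeatedly during 40 h treatment at 37 C.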
Test [7] can be described thus: A CellTox Green Cytotoxicity Assay to monitor cytotoxicity in HEK293 cells - 40 hour (AID 1224871). Note: nearly all actives have a fitted effect of over 45% in size. Note: potency is the fitted concentration of half-maximal effect. Put shortly:
(§4)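 Fluorescence intensity, read at 0, 8, 16, 24, 32 and 40 h of compound treatment, reflected dye binding to DNA of dead HEK293 cells; compounds (23 nL, DMSO) were added 5 h after plating cells with reagent.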

Test [8] can be described thus: qHTS RealTime-Glo MT Cell Viability Assay in HEK293 cells - 16 hour (AID 1224872). Put shortly:
as §2

Test [9] in a line: qHTS RealTime-Glo MT Cell Viability Assay in HepG2 cells - 8 hour (AID 1224873). Note: nearly all actives have a fitted effect of over 55% in size. Put shortly: as §3
The nature of test [10]: qHTS RealTime-Glo MT Cell Viability Assay in HEK293 cells - 40 hour (AID 1224874). Note: nearly all actives have a fitted effect of over 50% in size. Note: potency is the fitted concentration of half-maximal effect. To be noted: RealTime-Glo luminescence; max response: stronger effect = lower value. Put shortly: (§5)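 Viable HEK293 cells reduce a cell-permeant prosubstrate; the product diffuses out and is consumed by NanoLuc in the medium to give light. Compounds went in after a 5 h incubation and plates were read over the treatment course.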

Test [11] in a line: A CellTox Green Cytotoxicity Assay to monitor cytotoxicity in HEK293 cells - 24 hour (AID 1224875). Note: nearly all actives have a fitted effect of over 45% in size. Put shortly: as §4
Test [12] in a line: A CellTox Green Cytotoxicity Assay to monitor cytotoxicity in HepG2 cells - 16 hour (AID 1224876). Note: nearly all actives have a fitted effect of over 45% in size. Note: potency is the fitted concentration of half-maximal effect. Put shortly:
(§6)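 Using 1536-well format, dye-containing HepG2 suspension was seeded, allowed 5 h at 37 C/5% CO2, dosed by pintool with compounds, positive and negative controls, and imaged for fluorescence across 40 h.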

Test [13] in a line: qHTS RealTime-Glo MT Cell Viability Assay in HepG2 cells - 32 hour (AID 1224877). Note: nearly all actives have a fitted effect of over 55% in size. An outline of the steps:
as §1

Test [14] can be described thus: A CellTox Green Cytotoxicity Assay to monitor cytotoxicity in HepG2 cells - 24 hour (AID 1224878). Note: nearly all actives have a fitted effect of over 45% in size. An outline of the steps: as §6
Test [15] is described as follows: A CellTox Green Cytotoxicity Assay to monitor cytotoxicity in HepG2 cells - 40 hour (AID 1224879). Note: nearly all actives have a fitted effect of over 40% in size. Note: potency is the fitted concentration of half-maximal effect. An outline of the steps: as §6
The nature of test [16]: qHTS RealTime-Glo MT Cell Viability Assay in HEK293 cells - 0 hour (AID 1224880). Note: nearly all actives have a fitted effect of over 45% in size. Note: potency is the fitted concentration of half-maximal effect. An outline of the steps: as §5
A short description of test [17]: qHTS assay to identify small molecule agonists of the hypoxia (HIF-1) signaling pathway (AID 1224846; active = well fitted activation curve with a large enough effect in the signal ratio in the repeat runs, not every such curve was filed as active; the % refers to the signal ratio). Put shortly: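 A low-serum medium (0.5% dialyzed FBS) holding 2,000 HRE-bla ME-180 cells per well is preincubated for 5 hrs, dosed with compounds by pintool, and kept a further 17 hrs at 37C, 5% CO2 before CCF4-AM FRET detection of beta-lactamase.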
Test [18] can be described thus: qHTS assay to identify small molecule antagonists of the estrogen related receptor (ERR) signaling pathway from Tox21 library (AID 1224848). Note: nearly all actives have a fitted effect of over 50% in size. Note: potency is the fitted concentration of half-maximal effect. An outline of the steps: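 Luminescent reporter read-out (ONE-Glo) from NTP's ERR cell line after 18 h treatment at 37 C with DMSO-dissolved Tox21 compounds; cells pre-plated 6 h beforehand at 2,000 per well.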
Test [19] can be described thus: qHTS assay to identify small molecule agonists of the estrogen related receptor (ERR) signaling pathway from Tox21 library (AID 1224849; calls by dose curve; note: nearly all actives have a fitted effect of over 15% in size). To be noted: ERR reporter cell line, ONE-Glo luciferase, 18 h. An outline of the steps: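 Screening used an NTP-provided ERR luciferase cell line. Compounds in DMSO were added 6 h after seeding and left 18 h at 37 C before a 30 min ONE-Glo step and luminescence reading.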

Test [20] in a line: A CellTox Green Cytotoxicity Assay to monitor cytotoxicity in HEK293 cells - 0 hour (AID 1224869). Note: nearly all actives have a fitted effect of over 50% in size. Note: potency is the fitted concentration of half-maximal effect. An outline of the steps:
as §4

Several values for one entry are separate records, joined by “and”; a condition that tells them apart may be missing. Equal values may be shown once. Inconclusive results are not listed. The source holds several records for some structures; these can differ, active in one and inactive in another. Activity calls are given as the source filed them. Unless noted, calls come from the whole dose curve; as a rule, active = well fitted curve in the direction sought with a large enough effect in the repeat runs; inconclusive = weak or mixed curves; inactive = no such curve, though single readings can be large; an effect the other way counts as inactive or inconclusive.
% is set by controls: 0 for no effect and ±100 for the full control effect.

As for `N#CCCCl`, the Potency entry in test [1], in test [2], in test [3], in [4], in test [5] and in test [6] was “inactive” in each case. The Potency result in test [7], in test [8], in [9], in test [11], in test [12] and in test [13] was “inactive” throughout. Further, the Potency result in [14], in [15] and in [16] was “inactive” throughout. In addition, in [10], the max response is 2.74% (inactive) and -10.7% (inactive).

On to `CN(C)c1ccc(C(=O)c2ccc(N(C)C)cc2)cc1`, for which the Potency entry in test [1], in test [2], in [4], in test [6], in [7] and in test [9] was “inactive” in each case. Besides, the Potency result in test [11], in test [12], in [13] and in test [16] was “inactive” in each case. In addition, the outcome in [17] was inactive. Also, the Potency in test [5] was 2.75 µM (active); in test [10] it was 3.47 µM (active); in [15], 5.44 µM (active) and 1.95 µM (active).

Regarding `CC(C)C(=O)OCC(C)(C)C(OC(=O)C(C)C)C(C)C` (stereo not given), the Potency entry in test [1], in [2], in [3], in test [18], in test [4] and in [5] was “inactive” in each case. Besides, the Potency result in test [7], in [8], in test [9], in test [11], in test [12] and in [13] was “inactive” each time. For the same compound, the Potency result in test [15] and in test [16] was “inactive” throughout. Further, the activity change, positive = activation in [19] (at 92.4 µM (top of the series)) was 5% (inactive) and 0.884% (inactive). In test [10], the max response is -10.2% (inactive) and 4.91% (inactive).

Take `Oc1cc(Cl)ccc1Cl`: the Potency result in test [1], in [2], in test [3], in test [4], in test [5] and in [20] was “inactive” throughout. In addition, the Potency entry in test [7], in test [8], in test [9], in test [11], in test [12] and in [13] was “inactive” each time. Besides, the Potency entry in test [14], in test [15] and in test [16] was “inactive” each time. The max response in [10] is -8.7% (inactive) and -0.256% (inactive).

For the compound `O=C(Nc1ccc(Br)cc1)c1cc(Br)cc(Br)c1O`, the Potency is 38.8 µM (active) and 24.5 µM (active) in test [1]; 28.3 µM (active) and 35.7 µM (active) and 39.1 µM (active) in test [3]; 12.2 µM (active) in test [18]; 21.8 µM (active) and 21.9 µM (active) in test [5]; “inactive and 38.9 µM (active)” in test [20]; 43.5 µM (active) in [6]. Moreover, the Potency in test [7] is 38.9 µM (active) and inactive; in test [10], 17.3 µM (active) and 19.5 µM (active); in [12], “inactive and 43.6 µM (active)”; in test [15] it was 19.4 µM (active) and 24.5 µM (active) and 23.9 µM (active); in test [16], 24.5 µM (active). For the same compound, the Potency entry in test [2], in test [4], in test [8] and in test [9] was “inactive” throughout. Moreover, the activity change, positive = activation in [19] (at 42.5 µM (top of the series)) is -35.9% (inactive); in [19] (at 92.4 µM (top of the series)), -31.1% (inactive) and -48% (inactive).

As to `O=c1oc2ccccc2c(O)c1C(CC(O)c1ccc(-c2ccc(Br)cc2)cc1)c1ccccc1` (stereo not given), the Potency in test [1] was 52 µM (active) and inactive; in test [16] it was 18.4 µM (active) and 12 µM (active). For the same compound, the Potency result in [2], in test [3], in test [4], in test [5], in [20] and in test [6] was “inactive” throughout. In addition, the Potency result in [7], in [8], in test [9], in [11], in [12] and in [13] was “inactive” throughout. Besides, the Potency entry in test [15] is “inactive”. The max response in test [10] is -3.76% (inactive) and 7.1% (inactive).

The values above are taken from PubChem BioAssay (Tox21).
